In PubChem BioAssay AID1159580 (chemical genetic matrix, 2015):
Several values for one entry are separate records, joined by “and”; a condition that tells them apart may be missing. Equal entries are not always repeated. In all, about 5,500 compounds went through this assay and about 2,000 (36%) were called active. Not shown: some 18% with an inconclusive outcome. No stated cut-off is given here; in the data, active means normalized growth mostly below about 0.91 (no sharp cut-off); inconclusive means no clear call, values can overlap the other calls; inactive means mostly above about 0.92. This is one part of the list.

Test: chemical genetic growth profiling, strain panel (AID 1159580);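 further: tested at 20 µM; growth read once vehicle control cultures reached saturation at 30 °C; 1 = growth at the plate median or of vehicle wells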
Conditions: S. cerevisiae deletion strains, growth OD

Measured: normalized growth

Nc1nc2c(c(=O)[nH]1)N(C=O)C(CNc1ccc(C(=O)N[C@@H](CCC(=O)O)C(=O)O)cc1)CN2 (stereo not given in full)
inactive: locus YAL021C, strain ccr4, stronger effect = lower value 0.973 | locus YAL026C, strain drs2, stronger effect = lower value 1 | locus YAL030W, strain snc1, stronger effect = lower value 0.969 | locus YBL061C, strain skt5, stronger effect = lower value 0.975 | locus YBR009C, strain hhf1, stronger effect = lower value 1.02 | locus YBR021W, strain FUR4, stronger effect = lower value 0.988 | locus YBR023C, strain chs3, stronger effect = lower value 0.971 | locus YBR171W, strain sec66, stronger effect = lower value 0.94 | locus YBR229C, strain ROT2, stronger effect = lower value 0.991 | locus YBR231C, strain swc5, stronger effect = lower value 0.943 | locus YBR279W, strain paf1, stronger effect = lower value 0.991 | locus YCL011C, strain gbp2, stronger effect = lower value 0.99 | locus YCL016C, strain dcc1, stronger effect = lower value 1.02 | locus YCL029C, strain bik1, stronger effect = lower value 0.985 | locus YCL061C, strain MRC1, stronger effect = lower value 0.964 | locus YCL069W, strain vba3, stronger effect = lower value 0.971 | locus YCR088W, strain abp1, stronger effect = lower value 0.971 | locus YDL005C, strain med2, stronger effect = lower value 0.963 | locus YDL035C, strain GPR1, stronger effect = lower value 1.01 | locus YDL040C, strain nat1, stronger effect = lower value 0.974 | locus YDL074C, strain BRE1, stronger effect = lower value 0.999 | locus YDL101C, strain DUN1, stronger effect = lower value 0.987 | locus YDL185W, strain tfp1, stronger effect = lower value 0.986 | locus YDL192W, strain arf1, stronger effect = lower value 0.981 | locus YDR001C, strain nth1, stronger effect = lower value 0.956 | locus YDR069C, strain doa4, stronger effect = lower value 0.94 | locus YDR101C, strain arx1, stronger effect = lower value 1 | locus YDR137W, strain rgp1, stronger effect = lower value 0.947 | locus YDR159W, strain sac3, stronger effect = lower value 1.01 | locus YDR162C, strain NBP2, stronger effect = lower value 1 | locus YDR195W, strain ref2 0.906 | locus YDR297W, strain sur2, stronger effect = lower value 0.972 | locus YDR318W, strain mcm21, stronger effect = lower value 0.985 | locus YDR334W, strain swr1, stronger effect = lower value 0.934 | locus YDR335W, strain msn5, stronger effect = lower value 0.964 | locus YDR388W, stronger effect = lower value 0.985 | locus YDR392W, strain spt3, stronger effect = lower value 1.1 | locus YDR502C, strain sam2, stronger effect = lower value 0.985 | locus YEL003W, strain gim4, stronger effect = lower value 0.971 | locus YEL037C, strain rad23, stronger effect = lower value 0.978 | locus YEL061C, strain CIN8 (second series), stronger effect = lower value 0.953 | locus YEL061C, strain CIN8, stronger effect = lower value 0.996 | locus YER015W, strain faa2, stronger effect = lower value 1.01 | locus YER016W, strain bim1, stronger effect = lower value 0.99 | locus YER110C, stronger effect = lower value 0.978 | locus YER111C, strain swi4, stronger effect = lower value 0.968 | locus YER155C, strain BEM2 (second series), stronger effect = lower value 0.954 | locus YER155C, strain BEM2, stronger effect = lower value 0.981 | locus YER167W, strain BCK2, stronger effect = lower value 0.993 | locus YFR010W, strain ubp6, stronger effect = lower value 0.931 | locus YGL078C, strain dbp3, stronger effect = lower value 0.967 | locus YGL086W, strain mad1, stronger effect = lower value 1 | locus YGL167C, strain pmr1, stronger effect = lower value 0.957 | locus YGL173C, strain kem1, stronger effect = lower value 0.966 | locus YGL227W, strain vid30, stronger effect = lower value 0.964 | locus YGL240W, strain doc1, stronger effect = lower value 0.94 | locus YGL248W, strain PDE1, stronger effect = lower value 0.982 | locus YGL253W, strain hxk2, stronger effect = lower value 0.986 | locus YGR135W, strain pre9, stronger effect = lower value 0.945 | locus YGR252W, strain gcn5, stronger effect = lower value 0.948 | locus YHR013C, strain ard1, stronger effect = lower value 0.972 | locus YHR027C, strain rpn1, stronger effect = lower value 0.972 | locus YHR030C, strain SLT2, stronger effect = lower value 0.993 and 0.985 | locus YHR079C, strain IRE1 (second series), stronger effect = lower value 0.989 | locus YHR079C, strain IRE1, stronger effect = lower value 1 | locus YHR094C, strain hxt1, stronger effect = lower value 0.984 | locus YHR129C, strain ARP1, stronger effect = lower value 0.99 | locus YHR142W, strain chs7, stronger effect = lower value 0.957 | locus YHR200W, strain rpn10, stronger effect = lower value 0.986 | locus YIL066C, strain RNR3, stronger effect = lower value 0.989 | locus YIL073C, strain SPO22, stronger effect = lower value 1.01 | locus YIL125W, strain kgd1, stronger effect = lower value 0.989 | locus YIR030C, strain dcg1, stronger effect = lower value 0.979 | locus YJL092W, strain hpr5, stronger effect = lower value 0.963 | locus YJL095W, strain BCK1 (second series), stronger effect = lower value 0.967 | locus YJL095W, strain BCK1, stronger effect = lower value 0.975 and 1.02 | locus YJL115W, strain asf1, stronger effect = lower value 0.949 | locus YJL129C, strain trk1, stronger effect = lower value 0.954 | locus YJL134W, strain LCB3, stronger effect = lower value 0.991 | locus YJL154C, strain vps35, stronger effect = lower value 0.959 | locus YJL164C, strain tpk1, stronger effect = lower value 1.02 | locus YJL166W, strain qcr8, stronger effect = lower value 0.932 | locus YJL168C, strain set2, stronger effect = lower value 0.981 | locus YJL187C, strain SWE1 (second series), stronger effect = lower value 0.985 | locus YJL187C, strain SWE1, stronger effect = lower value 0.977 | locus YJR043C, strain POL32, stronger effect = lower value 1.01 | locus YJR066W, strain TOR1, stronger effect = lower value 0.969 | locus YJR075W, strain HOC1, stronger effect = lower value 0.993 | locus YKL009W, strain mrt4, stronger effect = lower value 0.996 | locus YKL068W, stronger effect = lower value 0.991 | locus YKL085W, strain MDH1 (second series), stronger effect = lower value 0.979 | locus YKL085W, strain MDH1, stronger effect = lower value 0.979 | locus YKL160W, strain elf1, stronger effect = lower value 0.972 | locus YKL190W, strain CNB1, stronger effect = lower value 1 | locus YKR001C, strain vps1, stronger effect = lower value 0.997 | locus YKR026C, strain gcn3, stronger effect = lower value 0.961 | locus YKR091W, strain srl3, stronger effect = lower value 0.984 | locus YLL001W, strain dnm1, stronger effect = lower value 0.926 | locus YLL026W, stronger effect = lower value 0.948 | locus YLL041C, strain sdh2, stronger effect = lower value 0.976 | locus YLR027C, strain aat2, stronger effect = lower value 0.958 | locus YLR039C, strain RIC1, stronger effect = lower value 0.958 | locus YLR058C, strain SHM2, stronger effect = lower value 0.983 | locus YLR102C, strain apc9, stronger effect = lower value 0.989 | locus YLR113W, strain HOG1, stronger effect = lower value 1.02 | locus YLR221C, strain rsa3, stronger effect = lower value 1.01 | locus YLR258W, strain gsy2, stronger effect = lower value 1.01 | locus YLR262C, strain YPT6 (second series), stronger effect = lower value 0.941 | locus YLR262C, strain YPT6, stronger effect = lower value 1.02 | locus YLR268W, strain sec22, stronger effect = lower value 0.984 | locus YLR320W, strain mms22, stronger effect = lower value 1.01 | locus YLR330W, strain CHS5, stronger effect = lower value 0.988 | locus YLR342W, strain FKS1 (second series), stronger effect = lower value 1 | locus YLR342W, strain FKS1, stronger effect = lower value 0.955 | locus YLR357W, strain rsc2, stronger effect = lower value 0.928 | locus YLR370C, strain arc18, stronger effect = lower value 0.959 | locus YLR371W, strain rom2, stronger effect = lower value 0.975 | locus YLR384C, strain iki3, stronger effect = lower value 0.958 | locus YLR418C, strain cdc73, stronger effect = lower value 0.938 | locus YML016C, strain PPZ1, stronger effect = lower value 0.992 | locus YML032C, strain rad52, stronger effect = lower value 0.999 | locus YML120C, strain ndi1, stronger effect = lower value 0.956 | locus YML124C, strain tub3, stronger effect = lower value 0.991 | locus YMR058W, strain fet3, stronger effect = lower value 0.954 | locus YMR078C, strain ctf18, stronger effect = lower value 0.981 | locus YMR125W, strain sto1, stronger effect = lower value 0.965 | locus YMR129W, stronger effect = lower value 0.971 | locus YMR205C, strain PFK2, stronger effect = lower value 0.978 | locus YMR223W, strain ubp8, stronger effect = lower value 0.959 | locus YMR231W, strain pep5, stronger effect = lower value 0.964 | locus YMR307W, strain GAS1, stronger effect = lower value 0.961 | locus YNL067W, strain RPL9B, stronger effect = lower value 0.999 | locus YNL071W, strain lat1, stronger effect = lower value 0.984 | locus YNL128W, strain TEP1, stronger effect = lower value 0.979 | locus YNL183C, strain NPR1, stronger effect = lower value 0.97 | locus YNL209W, strain ssb2, stronger effect = lower value 0.986 | locus YNL233W, strain BNI4, stronger effect = lower value 0.986 | locus YNL248C, strain rpa49, stronger effect = lower value 0.978 | locus YNL250W, strain rad50, stronger effect = lower value 0.977 | locus YNL271C, strain bni1, stronger effect = lower value 0.967 | locus YNL298W, strain CLA4, stronger effect = lower value 0.985 | locus YNL307C, strain MCK1, stronger effect = lower value 0.99 | locus YNL322C, strain KRE1 (second series), stronger effect = lower value 0.965 | locus YNL322C, strain KRE1, stronger effect = lower value 0.995 | locus YNR049C, strain mso1, stronger effect = lower value 0.971 | locus YNR052C, strain pop2, stronger effect = lower value 0.984 | locus YOL006C, strain TOP1, stronger effect = lower value 0.964 | locus YOL012C, strain htz1 0.703 | locus YOL147C, strain pex11, stronger effect = lower value 0.978 | locus YOR001W, strain rrp6, stronger effect = lower value 0.943 | locus YOR061W, strain CKA2, stronger effect = lower value 0.992 | locus YOR069W, strain VPS5, stronger effect = lower value 0.989 | locus YOR070C, strain gyp1, stronger effect = lower value 0.991 | locus YOR080W, strain dia2, stronger effect = lower value 0.966 | locus YOR083W, strain WHI5, stronger effect = lower value 0.961 | locus YOR106W, strain vam3, stronger effect = lower value 0.943 | locus YOR136W, strain idh2, stronger effect = lower value 0.99 | locus YOR144C, strain elg1, stronger effect = lower value 0.992 | locus YOR184W, strain ser1, stronger effect = lower value 0.978 | locus YOR231W, strain MKK1, stronger effect = lower value 1.02 | locus YOR265W, strain rbl2, stronger effect = lower value 0.965 | locus YOR270C, strain vph1, stronger effect = lower value 0.957 | locus YOR290C, strain snf2, stronger effect = lower value 1.01 | locus YOR316C, strain cot1, stronger effect = lower value 0.987 | locus YPL051W, strain arl3, stronger effect = lower value 0.985 | locus YPL055C, strain LGE1, stronger effect = lower value 0.981 | locus YPL078C, strain atp4, stronger effect = lower value 0.904 | locus YPL106C, strain sse1, stronger effect = lower value 0.947 | locus YPL240C, strain hsp82, stronger effect = lower value 0.968 | locus YPL256C, strain CLN2, stronger effect = lower value 0.993 | locus YPR119W, strain clb2, stronger effect = lower value 0.986 | locus YPR141C, strain kar3, stronger effect = lower value 0.977 | locus YPR163C, strain tif3, stronger effect = lower value 0.976 | locus YPR167C, strain met16, stronger effect = lower value 0.986 | strain wtn01, stronger effect = lower value 0.981
